# Source: PubChem (several laboratories)
# rCAG binder-1: r(CAG) repeat RNA binding | TO-PRO-1 dye displacement fluorescence | inhibition, % at 3 µM | 370,000 compounds, 1.3% hits;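 active = inhibition above the plate cutoff, the mean of all test compounds on that plate plus 3 SD, cut at about 35% in these data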;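 also: 0% = DMSO alone and 100% = 100 µM mitoxantrone as full dye displacement; higher means more dye released from RNA so lower well fluorescence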
# GRIN3A LBD mod: modulates the human NR3A ligand-binding domain. 340,000 compounds, 2.5% hits. Tm shift relative to glycine control, % at 25 µM. AID 1259313. NR3A LBD differential scanning fluorimetry, Tm shift; 0% = protein alone, 100% = glycine-bound protein;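 active = melting temperature shift of at least 10% of the positive control shift, at one fixed dose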
# ADAM17 inh: ADAM17 inhibition, QFRET primary screen. recombinant ADAM17, EDANS/DABCYL FRET peptide cleavage. inhibition, % at 6.95 µM. 370,000 compounds, 0.83% hits;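 active = inhibition above the mean of compounds lying between control limits plus 3 SD, set per campaign, cut at about 8.5% in these data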;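 also: 0% = DMSO-only wells as the low control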
# ADAM10 inh: inhibits human ADAM10 | 370,000 compounds, 0.62% hits | recombinant ADAM10, EDANS/DABCYL FRET peptide cleavage, 3 h | O14672 | AID 720582 | inhibition, % at 7 µM;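 active = inhibition above a per-campaign cutoff equal to the mean of compounds falling between control-based bounds plus 3 SD, cut at about 20% in these data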;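 also: 0% = DMSO wells while the 100% control is not disclosed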
# AHR act: activators of human aryl hydrocarbon receptor | activation, % at 5 µM | P35869 | AHR-responsive luciferase reporter cells, luminescence | 320,000 compounds, 2.5% hits; in the data active = activation above about 47%;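 also: 0% = vehicle wells and 100% = reference agonist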
# Target sequence (P35869 whole entry, looked up): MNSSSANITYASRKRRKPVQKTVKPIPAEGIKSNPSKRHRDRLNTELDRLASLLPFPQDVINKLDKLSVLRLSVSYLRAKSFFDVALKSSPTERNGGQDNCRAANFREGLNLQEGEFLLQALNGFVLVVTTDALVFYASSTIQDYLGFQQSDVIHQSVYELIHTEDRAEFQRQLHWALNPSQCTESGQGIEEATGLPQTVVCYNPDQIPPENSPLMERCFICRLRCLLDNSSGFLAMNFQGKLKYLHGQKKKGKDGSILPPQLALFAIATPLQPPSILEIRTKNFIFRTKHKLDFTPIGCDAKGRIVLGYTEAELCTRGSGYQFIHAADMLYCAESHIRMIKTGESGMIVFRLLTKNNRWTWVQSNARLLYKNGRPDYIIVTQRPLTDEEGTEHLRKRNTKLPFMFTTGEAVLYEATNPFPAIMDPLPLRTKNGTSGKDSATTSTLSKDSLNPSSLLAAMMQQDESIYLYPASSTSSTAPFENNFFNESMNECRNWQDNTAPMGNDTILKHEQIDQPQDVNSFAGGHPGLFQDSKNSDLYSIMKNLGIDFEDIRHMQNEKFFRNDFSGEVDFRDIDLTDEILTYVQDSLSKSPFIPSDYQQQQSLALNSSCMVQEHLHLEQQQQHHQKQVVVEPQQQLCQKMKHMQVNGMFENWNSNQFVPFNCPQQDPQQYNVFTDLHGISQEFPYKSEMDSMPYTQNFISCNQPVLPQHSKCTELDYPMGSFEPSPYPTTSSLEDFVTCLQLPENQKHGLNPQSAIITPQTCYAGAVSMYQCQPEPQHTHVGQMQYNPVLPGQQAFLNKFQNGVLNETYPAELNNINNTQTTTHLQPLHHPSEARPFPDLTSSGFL
# KLK7 zymogen act: activates the human kallikrein-7 zymogen. purified proKLK7, EDANS-DABCYL substrate fluorescence; 100% is mature enzyme control, 0% vehicle. 370,000 compounds, 0.9% hits. P49862. activation, % at 7 µM;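 active = activation above the mean of all tested compounds plus 3 SD, computed per campaign excluding outliers beyond control limits, cut at about 13% in these data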
# rCAG bind conf: r(CAG) RNA repeat binding, confirmation; 4,300 compounds, 70% hits; shares compounds with rCAG binder-1; TO-PRO-1 dye displacement fluorescence; inhibition, % at 3 µM;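 active = inhibition above a per-plate cutoff, the mean inhibition of sample wells plus 3 SD, cut at about 35% in these data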;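 also: loss of TO-PRO-1 fluorescence as compound displaces dye from 1x1 AA loop RNA; 0% = DMSO only wells and 100% = 100 µM mitoxantrone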
# dCAG dye counter: DNA CAG dye complex inhibition counter-screen; shares compounds with rCAG binder-1; inhibition, % at 3 µM; 4,300 compounds, 94% hits; d(CAG) DNA oligo TO-PRO-1 dye displacement, fluorescence;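 active = inhibition above its plate's cutoff, the mean test-well inhibition plus 3 SD, cut at about 4.8% in these data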;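 also: 0% = DNA dye mix with DMSO and 100% = 100 µM mitoxantrone; hits displace the dye from DNA and so lower well fluorescence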
# DNA CAG DR: counter-screen for rCAG binders: inhibitors of DNA CAG TO-PRO-1 complex; shares compounds with rCAG binder-1; DNA CAG/GTC duplex TO-PRO-1 dye displacement fluorescence; IC50, µM; 250 compounds, 20% hits; AID 686960; in the data active = IC50 below about 10 µM
# dCAG TOPRO ctr: counter-screen for rCAG binders: DNA CAG TO-PRO-1 complex inhibitors, late stage; shares compounds with rCAG binder-1; d(CAG) DNA duplex TO-PRO-1 dye displacement, fluorescence; IC50, µM; 30 compounds, 80% hits; AID 720649
# rCAG binder-2: molecules binding r(CAG) RNA repeats, late stage dose response | shares compounds with rCAG binder-1 | r(CAG) RNA TO-PRO-1 dye displacement, fluorescence | IC50, µM | 30 compounds, 100% hits | AID 720651
# The depositor's hits bear a star; i = inactive; · = no result given. In the library only some 7% were active in any assay of this set; here they are far more common. Unless noted, no rule for the calls is given here.
SMILES,rCAG binder-1,GRIN3A LBD mod,ADAM17 inh,ADAM10 inh,AHR act,KLK7 zymogen act,rCAG bind conf,dCAG dye counter,others
Cc1ccc(C)c(S(=O)(=O)Nc2nc(C)c(C(=O)Nc3ccccc3)s2)c1,46*,-1,-4,10,7,-1,36*,9.0*,
COc1cc(C2CC(=O)N3CN(Cc4ccco4)CSC3=C2C#N)ccc1OCc1ccccc1 (stereo not given),42*,-7,0,6,0,0,21,9.8*,
O=C(Nc1ccc(F)cc1)C(c1cc2ccccc2o1)N1CCN(C(=O)c2ccco2)CC1 (stereo not given),7,·,2,5,·,1,·,·,
Cc1ccc(S(=O)(=O)Nc2nc(C)c(C(=O)NN)s2)cc1,58*,0,-12,-6,-1,0,11,3,
Cc1ccccc1-c1nc(-c2ccccn2)no1,-2,-2,0,1,29,-1,·,·,
COc1ccc2oc(=N)c(C(=O)Nc3ccc(C)cc3)cc2c1,3,-1,-19,-36,·,-2,·,·,
COC(=O)[C@]12C[C@H](CC(=O)NCCc3ccccc3OC)C(=O)N(CCC3=CCCCC3)C1=C[C@H](COCc1ccccc1)O[C@@H]2C,8,·,-3,-3,·,1,·,·,
O=C(COC(=O)c1ccccc1O)NNC(=O)c1ccc(Br)cc1,-1,1,-9,-1,·,4,·,·,
COC(=O)[C@]12C[C@H](CC(=O)N3CCN(C(=O)C4CC4)CC3)C(=O)N(Cc3cccc4ccccc34)C1=C[C@H](C(C)(C)C)O[C@@H]2C,6,·,6,12,·,0,·,·,
c1cncc(Nc2nc(-c3ccncc3)cs2)c1,-1,-30,2,-2,4,0,·,·,
O=C(O)c1ccn2c(C(=O)c3ccc(Cl)cc3)c(-c3ccccc3)cc2c1,68*,-2,-3,2,1,0,64*,23*,DNA CAG DR=i
Cc1ccc(OCCNC(=O)/C=C/c2ccccc2)cc1,-2,-2,4,3,0,0,·,·,
COP(=O)(O)CCOCCC(CC(C)C)NC(=O)OCc1ccccc1 (stereo not given),5,·,-10,-22,·,0,·,·,
C[C@H]1CN([C@@H](C)CO)C(=O)CCCn2cc(nn2)CO[C@@H]1CN(C)C(=O)Nc1ccccc1C(F)(F)F,1,·,0,-7,·,0,·,·,
O=C(NCc1ccco1)c1nn2c(C(F)(F)F)cc(-c3cccs3)nc2c1Br,7,-3,-4,-9,20,-1,·,·,
COC(=O)c1ccc(N2NC(=O)/C(=C/c3ccc(-c4ccc(Cl)c(C(=O)O)c4)o3)C2=O)cc1,41*,-8,-6,-10,·,0,69*,29*,
CC(=O)NCc1ccc(OCCCN2CCC(C(O)(c3ccccc3)c3ccccc3)CC2)cc1,-1,·,-6,-28,·,0,·,·,
CCOCCCNC(=O)c1cc2c(=O)[nH]c3ccccc3c2s1,3,-1,-99,-257,-3,2,·,·,
CC1(C(=O)NS(=O)(=O)c2ccccc2Cl)CCN1C(=O)c1ccccc1CCc1ccccc1 (stereo not given),57*,·,-6,-9,·,0,63*,19*,
CCOC(=O)N(C)C[C@H]1OCc2cnnn2CCCC(=O)N([C@H](C)CO)C[C@@H]1C,0,·,-1,-7,·,0,·,·,
COC(=O)[C@]12C[C@H](CC(=O)NCc3cccc4ccccc34)C(=O)N(CCC3=CCCCC3)C1=C[C@H](C1CCCC1)O[C@@H]2C,5,·,0,2,·,0,·,·,
CCOc1ncccc1C(=O)OCCCC(=O)c1ccc(Br)cc1,-1,1,3,-12,0,-1,·,·,
CC(=O)C1=C(O)C2(C)c3c(O)c(C)c(O)c(C(C)=O)c3OC2CC1=O (stereo not given),76*,·,7,-5,·,1,52*,18*,
CN(CCO)c1nc(N)c2c(N)nc3c(c2c1C#N)CC(=O)N3Cc1cccs1,38*,6,-28,-108,2,0,8,9.2*,
Cc1cc(=O)[nH]c(N/N=C/c2c(C)nn(-c3ccccc3)c2C)n1,-4,-2,-6,4,3,1,·,·,
SMILES,rCAG binder-1,GRIN3A LBD mod,ADAM17 inh,ADAM10 inh,AHR act,KLK7 zymogen act,rCAG bind conf,dCAG dye counter,others
O=C(O)/C(=C\c1ccc(C(F)(F)F)cc1)c1ccc(S(=O)(=O)N2CCCC2)s1,37*,0,0,2,-1,0,25,5.5*,
COC(=O)C1CN(CCc2ccccc2)CCS(=O)(=O)N1Cc1ccccc1F (stereo not given),-2,·,1,4,·,0,·,·,
COCCCNc1nc2ccccc2nc1NS(=O)(=O)c1cc(Cl)ccc1Cl,50*,1,-9,-25,5,0,48*,15*,
Cc1[nH]n(-c2ccccc2)c(=O)c1N=Nc1c(Cl)cccc1Cl,·,0,·,·,10,·,·,·,
O=C(NNC(=O)c1ccncc1)Nc1cc(Cl)ccc1Cl,11,-1,0,-16,·,-1,·,·,
O=C(NCc1cccc(C(F)(F)F)c1)C1C(=O)Nc2ccccc2C(=O)N1C1CCCC1 (stereo not given),0,·,-11,-35,·,2,·,·,
CCOC(=O)C1=C(C(=O)OCC)C2N(Cc3ccc(C#N)cc3)c3ccccc3[C@@]23C[C@@H](C(=O)OC)N(S(=O)(=O)c2ccc(C#N)cc2)C3=N1 (stereo not given in full),14,·,-2,5,·,0,·,·,
COc1ccc(NC(=O)c2nc3ccccc3s2)cc1,0,-23,3,4,24,1,·,·,
CCCOc1cccc(-c2cc(C(=O)NNC(=S)NCC)c3ccccc3n2)c1,58*,14*,-8,-44,18,0,56*,20*,
CC1(C(=O)NS(=O)(=O)Cc2ccccc2)CCN1C(=O)Cc1ccc(-c2ccccc2)cc1 (stereo not given),58*,·,-2,-1,·,0,50*,14*,
CCCCNC(=O)NC1CCN(CC(=O)Nc2ccc3c(c2)OCCO3)CC1,4,·,-1,-16,·,0,·,·,
C[C@H](CO)N1C[C@H](C)[C@H](CN(C)C(=O)Nc2cccc3ccccc23)Oc2ncc(Br)cc2C1=O,1,·,-36,-154,·,-6,·,·,
COc1ccc(-c2ccc(NS(=O)(=O)c3cc([N+](=O)[O-])c(C)c([N+](=O)[O-])c3)cc2)nn1,56*,1,0,19,3,0,42*,15*,
Cc1c(CCC(=O)N[C@@H](C)C(=O)O)c(=O)oc2c(C)c3oc4c(c3cc12)CCCC4,43*,-3,-93,-218,0,8,39*,8.8*,
